Screening data: PubChem, National Center for Advancing Translational Sciences (NCATS)
ATXN2 expr inh: ATXN2 expression inhibition; HEK-293 ATXN2-luciferase reporter, luminescence, 24 h; Potency, µM (titrated, usually from 57 µM), usual class: inhibitors; hit rate 0.72% among 360,000; further: nearly all actives have a fitted effect of over 55% in size
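qHTS (up to 57 uM final) was run with 24 h compound exposure of reporter cells at 37 °C. Each well was multiplexed: SteadyGlo luminescence measured ATXN2-luciferase expression after a fluorogenic Gly-Phe-AFC viability readout (25 uM final).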
GLP-1R agonist: agonists of human GLP-1 receptor; P43220; HEK293 GLP-1R CRE-luciferase, luminescence, 4-6 h; cells express a hypersensitive GLP-1R form; Potency, µM (doses to about 45.6 µM), most hits filed as activators; hit rate 0.007% among 380,000; AID 624172
Target sequence (P43220 whole entry, looked up): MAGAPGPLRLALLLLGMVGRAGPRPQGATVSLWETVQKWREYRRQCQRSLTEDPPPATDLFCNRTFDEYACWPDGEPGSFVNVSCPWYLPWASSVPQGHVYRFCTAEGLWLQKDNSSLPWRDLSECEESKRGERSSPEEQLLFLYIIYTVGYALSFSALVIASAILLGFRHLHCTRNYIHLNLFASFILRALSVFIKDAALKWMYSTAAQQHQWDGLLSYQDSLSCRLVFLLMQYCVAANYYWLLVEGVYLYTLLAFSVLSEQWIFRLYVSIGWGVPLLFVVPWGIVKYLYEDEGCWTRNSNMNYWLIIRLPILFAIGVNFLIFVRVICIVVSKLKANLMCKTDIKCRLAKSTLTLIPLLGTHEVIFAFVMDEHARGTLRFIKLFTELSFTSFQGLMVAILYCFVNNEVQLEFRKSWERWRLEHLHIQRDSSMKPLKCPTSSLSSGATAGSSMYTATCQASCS
S2 tox: cell viability loss in ATXN counter-screen | AID 651635 | Potency, µM (doses to about 56.7 µM), hits mostly cytotoxic | S2 cells (HEK-293 line with an ATXN2-luciferase reporter) viability, CellTiter-Fluor protease fluorescence, 24 h | hit rate 0.49% among 400,000; further: nearly all actives have a fitted effect of over 40% in size
HepG2 viability: counter-screen for TGF-b inhibitors: cytotoxicity in HepG2 cells | HepG2 CAGA-GFP viability, ATP luminescence, 18 h | Potency, µM (top dose mostly 46.1 µM), most hits filed as cytotoxic | hit rate 0.76% among 410,000
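HepG2 CAGA-GFP cells (1000/well, DMEM with 1% FBS) received compound, then TGF-beta at 500 pg/mL final, and were incubated 18 hours at 37 degrees C. Viability was read by CellTiter-Glo luminescence. Media-only wells were set as complete cell-killing and DMSO as no toxicity.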
TGFb SMAD3 inh: inhibitors of TGF-b signaling; HepG2 CAGA-GFP TGF-b/SMAD3 reporter, GFP fluorescence, 18 h; TGF-beta stimulated, 500 pg/mL final; hit rate 1.2% among 410,000; Potency, µM (titrated, usually from 46.1 µM), hits mostly inhibitors; further: nearly all actives have a fitted effect of over 65% in size
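TGF-beta reporter screen: HEPG2 CAGA-GFP, 1% FBS, 500 pg/mL TGF-beta final, 18 h; per-cell GFP summed per well; curves fitted and categorized by class.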
GLP-1R inv ag: GLP-1 receptor (human) inverse agonism; P43220; HEK293 GLP-1R CRE-luciferase, luminescence, 24 h; GLP-1R form is constitutively active; Potency, µM (top dose mostly 38.3 µM), hits mostly inhibitors; hit rate 1.6% among 410,000; further: nearly all actives have a fitted effect of over 55% in size
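Using stably transfected HEK293 (constitutively active GLP-1R, cAMP-luciferase reporter), compounds were incubated 24 hr and luciferase measured by luminescence.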
A number is an active result; . = inactive; ? = inconclusive; / = no result given; ! = repeats disagree. This is a sample that favours compounds with a hit; in the whole collection about 3.7% have one here. The call rests on the fitted dose curve; in most records, active means well fitted curve in the direction sought with a large enough effect; inconclusive means small, poorly fitted or top-dose-only effect, or another doubt; inactive means no such curve, though single readings can be large; an effect the other way counts as inactive or inconclusive.

SMILES	ATXN2 expr inh	GLP-1R agonist	S2 tox	HepG2 viability	TGFb SMAD3 inh	GLP-1R inv ag
CCc1ccc(NC(=O)c2sc(-n3nc(C)c(CCC(C)C)c3C)nc2C)cc1	.	/	.	.	.	.
O=C1Nc2ccc([N+](=O)[O-])cc2OC1CCN1CCOCC1 (stereo not drawn)	.	.	?	.	.	.
CC1Cc2cc(S(=O)(=O)NCc3ccccc3)ccc2N1C(=O)C1CC1 (stereo not drawn)	.	.	.	.	.	.
CC#CC[N+](C)(C)CCCCCCCCCCCC	25.1µM	.	?	.	?	?
CC(=O)C(C(C)=O)c1c(Cl)c(O)c(O)c2c(C(=O)c3ccccc3)coc12	25.1µM	.	?	.	?	.
CN1N=C(C(N)=O)CCC1=O	.	/	.	/	/	/
CC(C)(C)[C@H](N)C(=O)N[C@H]1CCC2C3CC=C4C[C@@H](O)CC[C@]4(C)C3CC[C@@]21C (stereo partly drawn)	?	.	/	.	14µM	?
C=C[C@@H]1c2cc(C)ccc2N(S(=O)(=O)c2ccc(C)cc2)[C@H](c2ccc(C(=O)OC)cc2)C1(C#N)C#N	/	/	/	.	.	/
Cc1ccc(N(CC(=O)Nc2cc(Cl)ccc2Oc2ccccc2)S(C)(=O)=O)cc1C	.	.	.	.	.	?
CCOC(=O)C1=C(CS(=O)(=O)c2ccc(C)cc2)NC(=O)NC1c1ccc(C(C)C)cc1 (stereo not drawn)	?	.	?	.	?	?
NC(=O)COC(=O)c1ccccc1OCC(=O)Nc1ccc(Br)cc1	/	/	/	.	.	/
CC1CCC(NC(=O)CCc2cn(Cc3ccccc3Cl)c3ccccc23)CC1 (stereo not drawn)	/	/	/	.	15.8µM	.
CC(C)C[C@@H](C(=O)N[C@H](C(=O)OC1CCCC1)c1ccccc1)[C@H](O)C(=O)NO	22µM	/	/	/	/	/
CCc1noc(C)c1C(=O)N1CCOc2ccc(CN3CCN(c4ccccn4)CC3)cc2C1	/	/	.	/	/	/
O=C1Oc2ccccc2C(=O)C1C(CC(O)c1ccc(-c2ccc(Br)cc2)cc1)c1ccccc1 (stereo not drawn)	/	.	/	/	/	/
COc1cccc(C(=O)NC(C)c2nnc3n2CCN(CC=C(C)C)CC3)c1 (stereo not drawn)	/	/	.	/	/	/
O=C(CCCSc1nc2ccccc2[nH]1)NC(c1ccccc1)c1ccccc1	.	.	.	.	.	8.9µM
C=CC[C@@H](CC(=O)N(CCO)Cc1ccccc1)C(=O)N[C@@H](COC(=O)[C@@H](CC=C)Cc1ccc(F)cc1)Cc1ccccc1	?	.	?	.	.	?
Cc1ccc2nc(Cl)c3cc(C(=O)NC4CCC(C)CC4)sc3c2c1 (stereo not drawn)	/	/	/	.	.	.
COc1ccccc1C1CN(Cc2cnn(C)c2)Cc2ccccc2O1 (stereo not drawn)	/	/	.	/	/	/
CC(=O)c1ccc(Nc2cc(C)nc3c(C)cc(C)cc23)cc1	?	.	/	.	11µM	8.9µM
Cc1ccc(S(=O)(=O)n2cc(-c3ccccc3)c(N)n2)cc1	.	.	.	.	.	?
CC(=O)O[C@]1(C(C)=O)CC[C@H]2[C@@H]3C=C(C)C4=CC(=O)CC[C@]4(C)[C@@H]3CC[C@@]21C	.	/	/	/	/	/
CC(C)(C)NC(=S)Nc1ccc(Nc2ccccc2)cc1	.	.	?	12.6µM	?	.
Nc1cccc2c1C(=O)N(C(=O)/C=C/c1cccc(F)c1)C2=O	?	.	.	.	14µM	.
SMILES	ATXN2 expr inh	GLP-1R agonist	S2 tox	HepG2 viability	TGFb SMAD3 inh	GLP-1R inv ag
Cc1cc(C)n(-c2cccc(C(=O)NCC3Cc4cccc(-c5ccccn5)c4O3)c2)n1 (stereo not drawn)	/	/	.	/	/	/
Cc1noc(/C=C/c2ccccc2F)c1S(=O)(=O)N1CCC(C(=O)N2CCOc3ccccc32)CC1	/	/	/	.	.	.
CC(=O)c1ccc(-c2ccc(C3C4C=CCCC4(C)C(=O)N3Cc3ccccc3)c(F)c2)cc1 (stereo not drawn)	/	/	/	.	?	/
CCOC(=O)N1CCN(Cc2cc(Cl)c3cccnc3c2O)CC1	3.55µM	.	?	.	?	?
COc1ccc(CCC(C)NCc2ccc(Cl)c(Cl)c2)cc1 (stereo not drawn)	.	.	.	8.9µM	13µM	?
CN1OC[C@@H]2CN(Cc3ccccc3)[C@H](c3cccc(-c4ccc(C#N)cc4)c3)C[C@@H]21	.	.	.	.	10µM	?
O=C(CCNC(=O)Cn1cnc2ccccc2c1=O)NCC1COc2ccccc2O1 (stereo not drawn)	.	.	.	12.6µM	.	.
O=C(COC(=O)c1cc([N+](=O)[O-])ccc1N1CCOCC1)NCc1ccccc1	/	.	.	.	.	.
CN(C)CC/C=C1\c2ccccc2COc2ccccc21	.	.	.	.	.	10µM
CN(C(=O)C=Cc1ccco1)c1ccccc1	.	.	.	.	.	.
CCN(CC(=O)Nc1ccc(NC(C)=O)cc1)c1ccc(C(F)(F)F)cn1	.	.	.	3.5µM	.	.
C/C(=N\Nc1ccc(Cl)c(C(=O)O)c1)c1ccccn1	.	.	25µM	.	.	.
CS/C(N)=N/N=C/c1cc(Br)cc(Br)c1O	/	.	.	.	6.3µM	?
Cc1ccc(NC(=O)c2nc(S(C)(=O)=O)ncc2N(Cc2ccco2)Cc2ccccc2F)c(C)c1	.	/	.	.	.	.
CC(C)C[C@H](NC(=O)c1[nH]cnc1C(=O)N[C@@H](C)c1ccccc1)C(=O)OCc1ccccc1	?	.	/	.	?	4.5µM
COC(=O)C1=C(C(=O)OC)[C@@H]2N(Cc3ccccc3)c3ccccc3[C@@]23C[C@@H](C(=O)OC)N(C(=O)c2cc(C)oc2C)C3=N1	?	.	.	.	.	11.2µM
C/C(=N\Nc1cc(N2CCCCC2)nc(C)n1)c1ccc(Br)cc1	?	.	.	16µM	10µM	10µM
O=C(c1ccccc1)C1N=NCC1c1ccc(Cl)cc1 (stereo not drawn)	.	.	.	.	.	10µM
CN1CCN(c2ccc(-c3ccc4ccccc4n3)cc2)CC1	0.38µM	.	/	.	.	.
NC1=Nc2cccc3cccc1c23	?	.	/	.	.	?
c1ccc(Nc2nc(N3CCCCC3)nc(N3CCNCC3)n2)cc1	?	.	.	11µM	.	?
S=C(NNc1cccc(Cl)c1)NC1CCCCC1	.	.	.	.	?	10µM
O=C(Nc1ccccc1C(=O)N/N=C/c1ccco1)c1ccccc1	.	.	.	.	.	.
